Reference: PubChem BioAssay (NCATS)
Inconclusive results are not listed. The source made the active and inactive calls. The call rests on the fitted dose curve; in most records, active means well fitted curve in the direction sought with a large enough effect; inconclusive means small, poorly fitted or top-dose-only effect, or another doubt; inactive means no such curve, though single readings can be large; an effect the other way counts as inactive or inconclusive.

What was measured:
[1] = system: MCC-26; experiment: qHTS assay to identify novel small-molecules to repurpose for Merkel cell carcinoma treatment (AID 1296009); settings: MCC and control cell lines, CellTiter-Glo viability, 72 h; series mostly up to 46 µM; further: nearly all actives have a fitted effect of over 60% in size
Outline: (§1)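 Cell viability, measured as CellTiter-Glo luminescence, was normalized between DMSO and no-cell wells. The cells had been exposed to 8- or 11-point compound dilutions for 72 hr at 37 degree celsius.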

[2] = system: MKL-1; experiment: as above; settings: MCC and control cell lines, CellTiter-Glo viability, 72 h; series mostly up to 46 µM
Outline: as §1

[3] = system: MKL-2; experiment: as above; settings: MCC and control cell lines, CellTiter-Glo viability, 72 h; series mostly up to 46 µM
Outline: as §1

[4] = system: UISO; experiment: as above; settings: MCC and control cell lines, CellTiter-Glo viability, 72 h; series mostly up to 46 µM
Outline: as §1

[5] = system: WaGa; experiment: as above; settings: MCC and control cell lines, CellTiter-Glo viability, 72 h; series mostly up to 46 µM
Outline: as §1

[6] = system: C33A; experiment: Primary qHTS to identify gynecologic anti-cancer compounds using libraries of approved drugs and bioactive compounds (AID 1345084); settings: Gynecologic cancer cell panel viability, ATPlite luminescence, 48 h; series mostly up to 57.5 µM; further: nearly all actives have a fitted effect of over 55% in size
Outline: (§2)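 48 h compound exposure at 37 C, 5% CO2; five-point qHTS. ATPlite luminescence readout of cell ATP.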

[7] = system: CAOV3; experiment: as above; settings: Gynecologic cancer cell panel viability, ATPlite luminescence, 48 h; series mostly up to 57.5 µM
Outline: as §2

[8] = system: CASKI; experiment: as above; settings: Gynecologic cancer cell panel viability, ATPlite luminescence, 48 h; series mostly up to 57.5 µM
Outline: as §2

[9] = system: Es-2; experiment: as above; settings: Gynecologic cancer cell panel viability, ATPlite luminescence, 48 h; series mostly up to 57.5 µM
Outline: as §2

[10] = system: HeLa; experiment: as above; settings: Gynecologic cancer cell panel viability, ATPlite luminescence, 48 h; series mostly up to 57.5 µM
Outline: as §2

[11] = system: Hek293T; experiment: as above; settings: Gynecologic cancer cell panel viability, ATPlite luminescence, 48 h, control line for the selectivity index; series mostly up to 57.5 µM
Outline: as §2

[12] = system: JEG-3; experiment: as above; settings: Gynecologic cancer cell panel viability, ATPlite luminescence, 48 h; series mostly up to 57.5 µM
Outline: as §2

[13] = system: OV90; experiment: as above; settings: Gynecologic cancer cell panel viability, ATPlite luminescence, 48 h; series mostly up to 57.5 µM
Outline: as §2

[14] = system: PA-1; experiment: as above; settings: Gynecologic cancer cell panel viability, ATPlite luminescence, 48 h; series mostly up to 57.5 µM
Outline: as §2

[15] = system: SKOV3; experiment: as above; settings: Gynecologic cancer cell panel viability, ATPlite luminescence, 48 h; series mostly up to 57.5 µM
Outline: as §2

[16] = system: Tov-21-G; experiment: as above; settings: Gynecologic cancer cell panel viability, ATPlite luminescence, 48 h; series mostly up to 57.5 µM
Outline: as §2

[17] = system: Tov112D; experiment: as above; settings: Gynecologic cancer cell panel viability, ATPlite luminescence, 48 h; series mostly up to 57.5 µM
Outline: as §2

[18] = Drug repurposing screens with cells derived from glioblastoma tumor samples (AID 1345199); settings: GBM patient neurospheres viability, ATP luminescence, 48 h; further: nearly all actives have a fitted effect of over 40% in size
Outline: (§3)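 Primary testing used CD133+ neurospheres from four GBM patients, seven concentrations, 48 h exposure and ATP-based viability; confirmation added three slower-growing patient lines.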

[19] = system: astro; experiment: as above; settings: viability, ATP luminescence, 48 h; series mostly up to 45.9 µM
Outline: as §3

[20] = system: NIH3T3; experiment: qHTS assay to identify novel small-molecules to repurpose for Merkel cell carcinoma treatment (AID 1296009); settings: MCC and control cell lines, CellTiter-Glo viability, 72 h; at 44.8 µM (top of the series) unless noted; further: nearly all actives have a fitted effect of over 60% in size
Outline: as §1

[21] = at 45.9 µM (top of the series), tumour line B
[22] = at 45.9 µM (top of the series), tumour line D
[23] = at 46.1 µM (top of the series), tumour line C
[24] = at 46 µM (top of the series), tumour line A
On the % scale 0 is the no-effect control and ±100 the full control effect.

Cc1nc2c([nH]1)c(=O)n(C)c(=O)n2Cc1ccco1
inactive: Potency [1] | Potency [2] | Potency [3] | Potency [4] | Potency [5] | Potency [6] | Potency [7] | Potency [8] | Potency [9] | Potency [10] | Potency [11] | Potency [12] | Potency [13] | Potency [14] | Potency [15] | Potency [16] | Potency [17] | activity, negative = cell killing [18, 21] -4.62% | activity, negative = cell killing [18, 22] -3.2% | activity, negative = cell killing [18, 23] -11.8%

O=C(O)CN(CCN(CC(=O)O)CC(=O)O)CCN(CC(=O)O)CC(=O)O
inactive: Potency [1] | Potency [2] | Potency [3] | Potency [4] | Potency [5] | Potency [6] | Potency [7] | Potency [8] | Potency [9] | Potency [10] | Potency [11] | Potency [12] | Potency [13] | Potency [14] | Potency [15] | Potency [16] | Potency [17] | activity, negative = cell killing [18, 21] -4.92% | activity, negative = cell killing [18, 22] -0.113% | activity, negative = cell killing [18, 23] -9.95% | Potency [19]

Brc1c(NC2=NCCN2)ccc2nccnc12
inactive: Potency [1] | Potency [2] | Potency [3] | Potency [4] | Potency [5] | Potency [6] | Potency [7] | Potency [8] | Potency [9] | Potency [10] | Potency [11] | Potency [12] | Potency [13] | Potency [14] | Potency [15] | Potency [16] | Potency [17] | activity, negative = cell killing [18, 21] -5.79% | activity, negative = cell killing [18, 22] -4.16% | activity, negative = cell killing [18, 23] 4.36%

O=C(O)CN(CCOCCOCCN(CC(=O)O)CC(=O)O)CC(=O)O
inactive: activity change, negative = cytotoxicity [1] 19.1% [at 0.597 µM] | activity change, negative = cytotoxicity [2] 14.4% [at 0.597 µM] | activity change, negative = cytotoxicity [3] 9.35% [at 0.597 µM] | activity change, negative = cytotoxicity [4] 21.4% [at 0.597 µM] | activity change, negative = cytotoxicity [5] 12.3% [at 0.597 µM] | activity change, negative = cytotoxicity [6] 11.2% [at 0.462 µM] | activity change, negative = cytotoxicity [7] 7.4% [at 0.462 µM] | activity change, negative = cytotoxicity [8] 2.67% [at 0.462 µM] | activity change, negative = cytotoxicity [9] -1.06% [at 0.462 µM] | activity change, negative = cytotoxicity [10] 11.5% [at 0.462 µM] | activity change, negative = cytotoxicity [11] -0.823% [at 0.462 µM] | activity change, negative = cytotoxicity [12] -5.11% [at 0.462 µM] | activity change, negative = cytotoxicity [13] 2.64% [at 0.462 µM] | activity change, negative = cytotoxicity [14] -1.54% [at 0.462 µM] | activity change, negative = cytotoxicity [15] 17.7% [at 0.462 µM] | activity change, negative = cytotoxicity [16] 1.63% [at 0.462 µM] | activity change, negative = cytotoxicity [17] 6.01% [at 0.462 µM] | activity, negative = cell killing [18, 21] -21% | activity, negative = cell killing [18, 22] -7% | activity, negative = cell killing [18, 24] -22.8% | activity, negative = cell killing [18, 23] 4.28% | Potency [19]

C[N+](C)(C)CCOC(=O)CCC(=O)OCC[N+](C)(C)C
inactive: Potency [1] | Potency [2] | Potency [3] | outcome [20] | Potency [4] | Potency [5] | Potency [6] | Potency [7] | Potency [8] | Potency [9] | Potency [11] | Potency [12] | Potency [13] | Potency [14] | Potency [15] | Potency [16] | Potency [17] | activity, negative = cell killing [18, 21] 5.74% | activity, negative = cell killing [18, 22] -9.68% | activity, negative = cell killing [18, 24] -19.2% | activity, negative = cell killing [18, 23] 9.88% | Potency [19]

CCn1ccnc1CC1COc2ccccc2O1 (stereo unspecified)
inactive: Potency [1] | Potency [2] | Potency [3] | Potency [4] | Potency [5] | Potency [6] | Potency [7] | Potency [8] | Potency [9] | Potency [10] | Potency [11] | Potency [12] | Potency [13] | Potency [14] | Potency [15] | Potency [16] | Potency [17] | activity, negative = cell killing [18, 21] -17.6% | activity, negative = cell killing [18, 22] -4.46% | activity, negative = cell killing [18, 23] -8.32% | Potency [19]
